# Hit rate of the full screen: of about 360,000 compounds, about 2,100 (0.58%) were called active. Rule as the data show it: active = inhibition above about 36%; inactive = the rest. Many of the other results were omitted from the sample, so actives are more common in it than they were.
# Molecular target: NEDD8-conjugating enzyme Ubc12 (Homo sapiens) + NEDD8-activating enzyme E1 regulatory subunit (Homo sapiens) (UniProt P61081+Q13564)
# Experiment: inhibitors of cullin neddylation, primary screen, biochemical, TR-FRET, uHTS, NAE and Ubc12 (AID 651699)
# Details: at 25 µM, hits give high values
# NEDD8-conjugating enzyme Ubc12 (Homo sapiens) + NEDD8-activating enzyme E1 regulatory subunit (Homo sapiens), sequence (P61081 whole entry, looked up): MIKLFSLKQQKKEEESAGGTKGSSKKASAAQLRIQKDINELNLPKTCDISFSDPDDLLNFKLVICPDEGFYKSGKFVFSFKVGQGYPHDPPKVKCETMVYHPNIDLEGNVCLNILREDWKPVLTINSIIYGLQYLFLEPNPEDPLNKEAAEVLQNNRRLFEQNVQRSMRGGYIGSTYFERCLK
# NEDD8-conjugating enzyme Ubc12 (Homo sapiens) + NEDD8-activating enzyme E1 regulatory subunit (Homo sapiens), sequence (Q13564 whole entry, looked up): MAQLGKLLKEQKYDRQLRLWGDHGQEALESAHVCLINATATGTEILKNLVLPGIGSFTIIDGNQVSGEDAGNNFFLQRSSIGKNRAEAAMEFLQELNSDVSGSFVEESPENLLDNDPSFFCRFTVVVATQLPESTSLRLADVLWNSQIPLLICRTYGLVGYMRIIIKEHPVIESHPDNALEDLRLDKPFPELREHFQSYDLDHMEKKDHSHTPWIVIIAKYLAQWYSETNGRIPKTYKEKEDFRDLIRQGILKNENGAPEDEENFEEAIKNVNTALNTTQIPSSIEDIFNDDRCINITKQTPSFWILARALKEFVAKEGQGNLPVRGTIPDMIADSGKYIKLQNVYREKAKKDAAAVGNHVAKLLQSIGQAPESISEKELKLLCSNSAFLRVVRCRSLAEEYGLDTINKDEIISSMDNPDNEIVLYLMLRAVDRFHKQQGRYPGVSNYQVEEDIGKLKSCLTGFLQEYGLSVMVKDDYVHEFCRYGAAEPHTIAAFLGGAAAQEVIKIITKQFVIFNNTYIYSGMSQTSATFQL
row,SMILES,inhibition
1,CCN1C(=O)NC(=O)C2(CCCC2)C1=O,1.81% (inactive)
2,CCCCCn1c(=O)c(C(=O)NCc2ccccn2)c(O)c2ccccc21,4.17% (inactive)
3,c1ccc2sc(N3CCNCC3)nc2c1,1.66% (inactive)
4,COc1ccc(C(=O)C2CCCN(Cc3ccc(C)s3)C2)cc1OC (stereo not given),0.31% (inactive)
5,O=C(c1cc(S(=O)(=O)N2CCOCC2)ccc1F)N1CCC2(CC1)OCCO2,4.52% (inactive)
6,CCCCC(=O)N/N=C/c1c(O)n(CC)c(=S)n(CC)c1=O,-37% (inactive)
7,CCN1c2nc3c(C)cccn3c(=O)c2CC2(C(=O)N(C)C(=O)N(C)C2=O)C1C (stereo not given),41.1% (active)
8,COC(=O)C1=C(c2ccccc2)C[C@@H]2CC[C@H]1N2C(=O)N1CCCCC1,-6.19% (inactive)
9,CC(=CCOc1ccc2ccc(=O)oc2c1)C1=CC(=O)C(C)(C)O1,48.3% (active)
10,O=C(CCC(=O)N1C[C@H]2C[C@@H](C1)c1cccc(=O)n1C2)NCc1ccccc1C(F)(F)F,-4.64% (inactive)
11,CCC(C)n1c(O)c(/C=N/Nc2nc3c(c(=O)n(C)c(=O)n3C)n2C)c(=O)[nH]c1=S (stereo not given),40.5% (active)
12,CCCCC(=O)N/N=C/c1c(O)n(CCC2=CCCCC2)c(=O)[nH]c1=O,52.9% (active)
13,COc1ccc2c(c1)[C@]13CCCCC1C(C2)N(C)CC3 (stereo not given in full),-8.52% (inactive)
14,CN1C2C=C(N(C(=O)c3ccc(Cl)cc3)c3ccccc3)CC1CC2 (stereo not given),0.6% (inactive)
15,COP(=O)(NS(=O)(=O)c1ccccc1)OC,-0.79% (inactive)
16,COC(=O)CN1C(=O)C2(C(C(=O)OC)=C(N)Oc3ccccc32)C2=C1CC(C)(C)CC2=O (stereo not given),0.61% (inactive)
17,COc1cccc(OC)c1C(=O)NC(=S)N1C[C@H]2C[C@H](C1)c1cccc(=O)n1C2,-2.07% (inactive)
18,CC1(C)Cc2c(C#N)c(N3CCNCC3)nc(-c3ccco3)c2CS1,25.7% (inactive)
19,O=c1[nH]c(=O)n(CCc2ccc(F)cc2)c(O)c1/C=N/N1CCCCC1,-6.7% (inactive)
20,CC(c1ccccc1)(c1ccccc1)c1ccncc1,-5.54% (inactive)
